Screens (PubChem BioAssay)
TROY signal inh: TROY signaling inhibition. 360,000 tested, 0.98% active. inhibition, % at 10 µM. Q293 LMP1-TROYcd NF-kB luciferase reporter, 4 h;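 active = compounds whose plate-normalised and pattern-corrected inhibition of the luciferase reporter signal at the single screening dose is 50% or more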
TWEAK Fn14 block: inhibitors of TWEAK-Fn14 interaction signaling; TWEAK-stimulated Fn14 reporter cells, luciferase luminescence, 8 h; inhibition, % at 10 µM; 360,000 tested, 2% active; in the data active = inhibition above about 50%
LGR2 antag: Drosophila LGR2 receptor signaling inhibition; HEK293 LGR2, CRE-luciferase, bursicon-stimulated, 4 h; inhibition, % at 9.99 µM; 380,000 tested, 0.35% active;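 active = drop in luminescence signal, shown as inhibition above about 50% in the replicate tests, limit read from the data, passing the limit was not always enough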;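 note: agonist challenge used bursicon conditioned medium at about half maximal strength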
EWS-Fli inh: EWS/Fli transcriptional activity inhibition; A673 NR0B1-luciferase reporter, viability-normalised; AID 651661; 350,000 tested, 0.67% active; inhibition, % at 12.6 µM;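 active = mean inhibition of at least 50% after viability correction, with every replicate also passing that limit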;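 note: firefly luciferase signal divided by Alamar Blue viability fluorescence both relative to DMSO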
LMP1 NFkB inh: reduces LMP1-driven NF-kappaB luciferase signal; LMP1-induced NF-kappaB luciferase reporter cells, luminescence; inhibition, % at 12.5 µM; 350,000 tested, 0.69% active; in the data active = inhibition above about 41%;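 note: 0% = neutral control wells and 100% = reference inhibitor control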
PAX8 reporter: inhibitors of PAX8 transcriptional activity in RMG-I cells | AID 652154 | inhibition, % at 12.6 µM | RMG-I TPO-luciferase reporter, SteadyGlo, 24 h | 360,000 tested, 1.2% active;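 active = mean replicate inhibition at least 60% with every replicate also reaching 60%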;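 note: luciferase light reporting Pax8 driven TPO promoter activity; plate controls were median of neutral control wells for no effect and mitoxantrone controls for full effect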
Starred values were filed as active, the others as inactive; . = no result shown; ! = repeats disagree. Rows were chosen to be rich in hits. Some 3.1% of all compounds tested hit in one or more screens of this group.

SMILES | TROY signal inh | TWEAK Fn14 block | LGR2 antag | EWS-Fli inh | LMP1 NFkB inh | PAX8 reporter
O=C1CC(c2ccc3c(c2)OCO3)Sc2nc3ccccc3n21 (stereo not drawn) | 83.9* | 89.1* | 54.5* | . | -6.8 | .
CN(C)C(=O)C[C@@H]1CC[C@@H]2[C@H](COc3ccc(NC(=O)Nc4cccc(Cl)c4)cc3C(=O)N2C)O1 | . | . | -5.0 | -7.0 | . | -21.4
C[C@@H]1CCCCO[C@H](CN(C)Cc2ccc(Cl)c(Cl)c2)[C@@H](C)CN([C@@H](C)CO)C(=O)c2cc(NC(=O)Nc3ccc(F)cc3)ccc2O1 | . | . | 13.0 | 3.5 | . | 88.7*
Brc1csc(C=Nc2ccc3c(c2)OCCOCCOCCOCCO3)c1 | 14.1 | -10.4 | -3.5 | . | -2.8 | 12.2
O=C(C[C@@H]1C=C[C@H](NC(=O)Nc2ccc(F)cc2)[C@H](CO)O1)NCc1cccc(F)c1 | . | . | -5.6 | -1.7 | . | .
C=C1CCC[C@]2(C)C[C@H]3OC(=O)C(CN(C)CC(OC)OC)[C@H]3CC12 (stereo partly drawn) | 6.8 | 22.1 | -0.9 | 9.5 | 14.3 | 63.2*
Cc1[nH]c2ccc(C(=O)N3CCN(c4ccccc4Cl)CC3)cc2c1C | 4.5 | -12.4 | 0.0 | . | 1.5 | 8.2
O=C(CCN1C(=O)S/C(=C\C=C\c2ccccc2)C1=O)Nc1ccc(O)cc1 | -6.1 | 58.1* | -84.9 | . | -42.4 | -166.8
C=C1CCC[C@]2(C)C[C@H]3OC(=O)C(CNC(CC)CO)[C@H]3CC12 (stereo partly drawn) | 3.5 | 57.2* | 4.5 | 14.1 | 17.7 | 52.2
CCOC(=O)Nc1ccc2nc(Sc3ccc(Cl)cc3)sc2c1 | 81.5* | 9.3 | 9.3 | 48.9 | 0.1 | 23.3
Cc1cc(C(=O)Nc2ccc3c(c2)C(=O)N(C)[C@H]2CC[C@@H](CC(=O)NCc4ccc(-c5ccccc5)cc4)O[C@@H]2CO3)no1 | . | . | 15.1 | 13.9 | . | 64.9*
CCOc1ccccc1NC(=O)c1cc(C(=O)c2cc(Br)ccc2O)coc1=N | 59.4* | 2.4 | 15.8 | 0.3 | 5.8 | 26.1
COc1cccc(-c2ccc3ncnc(NCc4cc(C)cs4)c3c2)c1 | 42.4 | 77.3* | 17.0 | 1.3 | 32.8 | -2.5
Oc1ccc2ccccc2c1-c1sc(Nc2ccccc2)n[n+]1-c1ccc(F)cc1 | -19.7 | -11.2 | . | 4.3 | 0.3 | 13.2
Cc1cccc(/C=C/c2onc(C)c2[N+](=O)[O-])n1 | . | . | 70.5* | 41.4 | . | 5.2
Cc1ccc(S(=O)(=O)Cc2ccc(C(=O)NCCCN3CCN(C)CC3)o2)cc1 | 75.8* | 84.4* | . | . | 4.2 | 9.8
Oc1ccc(/C=N/N=C(c2ccccc2)c2ccccc2)c(O)c1O | -16.9 | 43.0 | -1.3 | . | 5.5 | 0.2
C[C@H](O)C#Cc1ccc2c(c1)O[C@H](CN(C)Cc1ccccc1)[C@@H](C)CN([C@@H](C)CO)S2(=O)=O | . | . | 9.2 | 8.6 | . | .
CC(=O)O[C@H]1C(=O)[C@@]2(C)[C@H]([C@H](OC(=O)c3ccccc3)[C@]3(O)C[C@H](OC(=O)[C@H](O)[C@@H](NC(=O)c4ccccc4)c4ccccc4)C(C)=C1C3(C)C)[C@]1(OC(C)=O)CO[C@@H]1C[C@@H]2O | 10.8 | 19.5 | 9.8 | 65.2* | 1.4 | 25.9
CC(=O)N1[C@@H]2Cn3c(cccc3=O)[C@H]1[C@@H](C(=O)N[C@@H](C)c1ccccc1)[C@@H]2CO | . | . | -6.7 | -3.8 | . | .
C[C@H]1CCCCO[C@@H](CN(C)C(=O)Nc2ccc(F)cc2)[C@@H](C)CN([C@@H](C)CO)C(=O)c2cc(NC(=O)C3CCCCC3)ccc2O1 | . | . | 65.6* | 19.2 | . | 12.3
CCNC(=O)NC(=O)C(C)OC(=O)CCCSc1nc2ccccc2s1 (stereo not drawn) | 39.3 | 59.3* | . | 8.3 | 11.4 | 27.1
O=S(=O)(c1ccc(N=C2NN=C(c3cc(F)ccc3F)CS2)cc1)N1CCOCC1 | 36.7 | 81.2* | -16.6 | 36.7 | 9.0 | 89.8*
c1ccc(-c2noc(-c3ccno3)n2)nc1 | -35.8 | -0.1 | -14.9 | -17.2 | 3.6 | -45.4
COc1cccc(/C=N/Nc2ncccc2[N+](=O)[O-])c1OC | 74.7* | 100.1* | 97.2* | 66.1* | 59.4* | 34.9
CCOc1cc(/C=C2\CN(C)C/C(=C\c3ccc(O)c(OCC)c3)C2=O)ccc1O | 28.2 | 103.5* | 3.5 | 52.6* | -109.4 | 5.2
C[C@H](CO)N1C[C@H](C)[C@@H](CN(C)Cc2cccnc2)Oc2ncc(C3=CCCC3)cc2C1=O | . | . | 4.7 | -13.1 | . | .
CCC(=O)N1CC2(C1)[C@H](c1ccccc1)[C@H](CO)N2C(=O)c1ccccc1 | . | . | 3.4 | 4.4 | . | -6.1
CC(C)C[C@@H]1CN(CCCC[C@H]2CNC(=O)C(=O)N2CCC2CCCCC2)C(=O)C(=O)N1CCC1CCCCC1 | -31.1 | 60.7* | -38.4 | 5.9 | . | -11.2
